From PubChem BioAssay (Tox21) come the findings set out here.

Unmarked numbers belong to inactive results. Results filed as inconclusive are left out. Activity calls are given as the source filed them. Unless noted, calls follow the shape of the dose curve; as a rule, active = well fitted curve in the direction sought with a large enough effect in the repeat runs; inconclusive = weak or mixed curves; inactive = no such curve, though single readings can be large; an effect the other way counts as inactive or inconclusive.

Assay [1] in a line: qHTS assay for small molecule agonists of the p53 signaling pathway (AID 651631; calls by dose curve; also: nearly all actives have a fitted effect of over 15% in size; also: potency is read from the fitted curve at half-maximal effect). The procedure, abridged:
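HCT-116 cells carrying a stable p53 response element–beta-lactamase reporter were plated, rested 5 h at 37 °C, then exposed to compound in DMSO for 16 h at 37 °C; reporter activity was read as FRET substrate fluorescence after 2 h at room temperature.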

Assay [2] is described as follows: qHTS assay for small molecules that induce genotoxicity in human embryonic kidney cells expressing luciferase-tagged ATAD5 (AID 651632). Also: nearly all actives have a fitted effect of over 15% in size. The procedure, abridged:
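Increased luciferase signal from ATAD5-tagged reporter cells indicates DNA-damage-driven ATAD5 induction. HEK293T cells are treated for 16 hr at 37C before detection with Amplite.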
A general note: In qHTS, concentration-response curves come from the screen itself.

Assay [3] in a line: qHTS assay for small molecule agonists of the p53 signaling pathway - cell viability (AID 651633; calls by dose curve; also: series mostly up to about 83 µM; nearly all actives have a fitted effect of over 30% in size). The procedure, abridged:
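p53RE-bla cells were treated with compound for 16 hours at 37 C. Cytotoxicity was then measured as CellTiter-Glo luminescence after 30 min at room temperature.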

Assay [4] is described as follows: qHTS assay for small molecules that induce genotoxicity in human embryonic kidney cells expressing luciferase-tagged ATAD5 - cell viability (AID 651634; calls by dose curve; also: nearly all actives have a fitted effect of over 25% in size; also: potency is read from the fitted curve at half-maximal effect). The essentials:
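Cytotoxicity counterscreen in HEK293T cells bearing an ATAD5-luciferase reporter: live-cell protease activity measured by CellTiter-Fluor fluorescence after 15.5 hr compound exposure.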

Assay [5] can be described thus: qHTS assay for small molecule disruptors of the mitochondrial membrane potential - cell viability (AID 720634; calls by dose curve;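 also: human HepG2 liver cancer cells; series mostly up to about 83 µM; nearly all actives have a fitted effect of over 20% in size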). The essentials:
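After overnight attachment at 37 C, HepG2 cells received compound or DMSO vehicle for 1 hr. Viability is then taken from ATP-driven luminescence following a 30 min room-temperature CellTiter-Glo step.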

The nature of assay [6]: qHTS assay for small molecule disruptors of the mitochondrial membrane potential (AID 720635). Also: potency is read from the fitted curve at half-maximal effect. The essentials: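 HepG2 cells exposed to compound 1 hr at 37C, then Mito-MPS dye 30 min. Ratio read of aggregate (540/590 nm) versus monomer (490/535 nm) fluorescence.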
Assay [7] in a line: qHTS assay to test for compound auto fluorescence at 590 nm (red) in HepG2 cells (AID 720674). The essentials:
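HepG2 cells, 2,000 per well in MEM with 10% FBS, attached overnight at 37 C, then got 23 nL compound or DMSO. After 1 hr at 37 C, 5% CO2, red fluorescence was read at 540/590 nm against Rose Bengal sodium as reference.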

A short description of assay [8]: qHTS assay to test for compound auto fluorescence at 535 nm (green) in HepG2 cells (AID 720675).
The nature of assay [9]: qHTS assay to test for compound auto fluorescence at 460 nm (blue) in HEK293 cells (AID 720678). The essentials:
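Blue-channel (Ex/Em 405/460 nm) intensity measured in HEK293 cultures after overnight compound exposure at 37C; signal expressed relative to triamterene. Cells plated 2,000 per well in 10% dialyzed FBS medium and allowed 4-5 hr to attach.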

The nature of assay [10]: qHTS assay to test for compound auto fluorescence at 590 nm (red) in HEK293 cells (AID 720679). The essentials:
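Red-channel autofluorescence (Ex/Em 540/590 nm; Rose Bengal sodium reference) was measured after overnight 37C, 5% CO2 exposure of attached HEK293 cells, 2,000 per well in medium with 10% dialyzed FBS.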

Assay [11] in a line: qHTS assay to test for compound auto fluorescence at 535 nm (green) in HEK293 cells (AID 720680).
The nature of assay [12]: qHTS assay to test for compound auto fluorescence at 460 nm (blue) in HEK293 cell free culture (AID 720681). The procedure, abridged:
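Compounds were added to cell-free DMEM with 10% FBS and fluorescence read directly. The blue channel used 405 nm excitation and 460 nm emission, with triamterene as the reference fluorophore.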

Assay [13] can be described thus: qHTS assay to test for compound auto fluorescence at 535 nm (green) in HEK293 cell free culture (AID 720682). The procedure, abridged:
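Read-out: 485/535 nm fluorescence intensity, calibrated against fluorescein. Medium only (DMEM + 10% FBS, no cells); test compound or DMSO vehicle added by pintool before plate reading.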

Assay [14] in a line: qHTS assay to test for compound auto fluorescence at 590 nm (red) in HEK293 cell free culture (AID 720683). The procedure, abridged:
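Cell-free wells of DMEM with 10% FBS received compound, and intrinsic fluorescence was read at excitation/emission 540/590 nm. Values expressed as equivalence to Rose Bengal sodium.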

Assay [15] in a line: qHTS assay to test for compound auto fluorescence at 460 nm (blue) in HepG2 cell free culture (AID 720685). The essentials:
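Compound (23 nL) or DMSO pinned into cell-free MEM with 10% FBS; blue fluorescence read at 405/460 nm excitation/emission, expressed as auto-fluorescence equivalency to triamterene.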

Assay [16] is described as follows: qHTS assay to test for compound auto fluorescence at 535 nm (green) in HepG2 cell free culture (AID 720686).
A short description of assay [17]: qHTS assay to test for compound auto fluorescence at 460 nm (blue) in HepG2 cells (AID 720687). The essentials:
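HepG2 cells in MEM with 10% FBS, attached overnight at 37 C, were exposed to compound or DMSO for 1 hr at 37 C, 5% CO2. Blue fluorescence was read at 405/460 nm, with triamterene as reference fluorophore.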

Assay [18] deals with Glucocorticoid receptor (Homo sapiens) (UniProt P04150). The assay can be described thus: qHTS assay to identify small molecule agonists of the glucocorticoid receptor (GR) signaling pathway (AID 720691; active = well fitted activation curve with a large enough effect in the signal ratio in the repeat runs, not every such curve was filed as active; the % refers to the signal ratio). The essentials: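 Agonist mode in a HeLa line carrying a GRE-controlled beta-lactamase reporter. Compounds act for 18 h at 37 C before a 2 h room-temperature FRET substrate step and fluorescence reading.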

Assay [19] has the same target. The assay can be described thus: qHTS assay to identify small molecule antagonists of the glucocorticoid receptor (GR) signaling pathway (AID 720692; active = well fitted inhibition curve with a large enough effect in the signal ratio in the repeat runs, not every such curve was filed as active; the % refers to the signal ratio). The essentials: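 Cells plated, rested 4 h at 37 C/5% CO2; compounds in DMSO pin-transferred; dexamethasone added to 5 nM final; 18 h at 37 C; B/G FRET substrate added, 2 h room temperature; fluorescence measured.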

Assay [20] can be described thus: qHTS assay to test for compound auto fluorescence at 590 nm (red) in HepG2 cell free culture (AID 720684). The procedure, abridged:
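Compound was pinned into wells holding MEM with 10% FBS and no cells, and red fluorescence was read at Ex/Em 540/590 nm. Signal is expressed as auto fluorescence equivalency relative to Rose Bengal sodium.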

Chain of Glucocorticoid receptor (Homo sapiens) (P04150 whole entry, looked up): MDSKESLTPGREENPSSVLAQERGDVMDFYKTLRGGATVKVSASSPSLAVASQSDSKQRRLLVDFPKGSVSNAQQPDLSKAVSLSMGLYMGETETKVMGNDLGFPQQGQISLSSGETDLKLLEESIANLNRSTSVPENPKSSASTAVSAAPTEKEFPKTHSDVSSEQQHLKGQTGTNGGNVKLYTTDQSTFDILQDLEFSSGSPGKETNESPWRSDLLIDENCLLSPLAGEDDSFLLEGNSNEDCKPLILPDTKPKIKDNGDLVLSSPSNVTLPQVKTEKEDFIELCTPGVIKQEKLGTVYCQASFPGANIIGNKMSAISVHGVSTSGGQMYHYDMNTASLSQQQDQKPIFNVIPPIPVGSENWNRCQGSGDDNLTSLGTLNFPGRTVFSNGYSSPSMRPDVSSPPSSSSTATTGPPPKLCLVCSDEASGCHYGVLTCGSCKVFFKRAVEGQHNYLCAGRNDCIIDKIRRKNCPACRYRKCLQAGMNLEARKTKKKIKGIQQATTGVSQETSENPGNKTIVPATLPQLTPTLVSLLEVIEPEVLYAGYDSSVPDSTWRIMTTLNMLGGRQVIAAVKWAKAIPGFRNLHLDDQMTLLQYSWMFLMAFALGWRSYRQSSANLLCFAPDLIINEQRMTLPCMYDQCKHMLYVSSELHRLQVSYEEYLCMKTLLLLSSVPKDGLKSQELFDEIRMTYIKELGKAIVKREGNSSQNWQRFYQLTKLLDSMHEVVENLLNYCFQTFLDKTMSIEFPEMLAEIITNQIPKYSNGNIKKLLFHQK

Regarding `CC(C)C(O)C(C)(C)CO` (stereo not given), the Potency entry in [1], in assay [2], in assay [3], in [4], in assay [6] and in assay [9] was “inactive” in each case. Besides, the Potency entry in [12], in assay [15], in assay [17], in assay [18] and in [19] was “inactive” throughout. Moreover, the outcome in assay [5], in assay [7], in assay [8], in assay [10], in assay [11] and in assay [13] was inactive. In addition, the result in assay [14] and in assay [16] was inactive.
Regarding `O=NN(CCCl)C(=O)NCCCl`, the Potency in assay [1] was 1.19 µM (active). Moreover, the Potency result in assay [2], in [3], in [4], in assay [6], in assay [9] and in assay [12] was “inactive” each time. The Potency result in [15], in assay [17], in assay [18] and in assay [19] was “inactive” each time. Further, the molecule was classed as inactive in assay [5], in [7], in assay [8], in assay [10], in assay [11] and in assay [13]. Further, the molecule was called inactive in assay [14], in [20] and in assay [16].
With `O=C1c2ccccc2C(=O)c2c(O)ccc(O)c21`, the Potency result in assay [1], in assay [2], in assay [3], in assay [9], in assay [12] and in assay [15] was “inactive” each time. Also, the Potency result in [17] and in [18] was “inactive” each time. Further, the Potency in assay [4] was 54.5 µM (active); in assay [6] it was 3.06 µM (active). Further, the molecule was classed as inactive in assay [5], in [7], in assay [8], in [10], in [11] and in [13]. Also, the result in assay [14], in [20] and in [16] was inactive.
With `CC1=C2[C@@H]([C@H](C)CC[C@H]2/C=C(\C)C(=O)O)[C@H](O)C1`, the Potency result in assay [1], in assay [2], in assay [3], in [4], in assay [6] and in [9] was “inactive” throughout. Besides, the Potency result in assay [12], in assay [15], in [17], in [18] and in assay [19] was “inactive” in each case. Moreover, the outcome in assay [5], in assay [7], in [8], in [10], in assay [11] and in assay [13] was inactive. The molecule was called inactive in assay [14], in [20] and in assay [16].
For `CC(C)(O)c1coc(S(=O)(=O)NC(=O)Nc2c3c(cc4c2CCC4)CCC3)c1`, the Potency entry in assay [1], in assay [2], in [3], in assay [4], in [6] and in [9] was “inactive” each time. In addition, the Potency entry in [12], in [15], in [17], in assay [18] and in [19] was “inactive” throughout. For the same molecule, the molecule was classed as inactive in [5], in assay [7], in assay [8], in assay [10], in assay [11] and in assay [13]. Further, the molecule was called inactive in assay [14], in assay [20] and in [16].
On to `C=C(C)c1ccccc1`, for which the Potency result in assay [1], in assay [2], in [3], in assay [4], in [6] and in [9] was “inactive” in each case. The Potency entry in assay [12], in [15] and in [17] was “inactive” throughout. For the same molecule, the molecule was called inactive in assay [5], in assay [7], in assay [8], in assay [10], in assay [11] and in assay [13]. Further, the molecule was classed as inactive in assay [14] and in assay [16].
As to `Nc1ccn([C@H]2CS[C@@H](CO)O2)c(=O)n1`, the Potency entry in [1], in assay [2], in assay [3], in assay [4], in assay [6] and in [9] was “inactive” throughout. For the same molecule, the Potency entry in assay [12], in [15], in [17], in assay [18] and in [19] was “inactive” throughout. Besides, the call in assay [5], in [7], in assay [8], in assay [10], in [11] and in [13] was inactive. Moreover, the molecule was called inactive in assay [14], in assay [20] and in assay [16].
